Source: PubChem BioAssay AID1851 (National Center for Advancing Translational Sciences (NCATS), 2009)
Out of some 16,000 compounds screened, about 5,800 (36%) were called active. About 23% were inconclusive and are not listed. Calls come from the whole dose curve; as a rule, active = well fitted curve in the direction sought with a large enough effect; inconclusive = small, poorly fitted or top-dose-only effect, or effect the other way; inactive = no such curve, though single readings can be large or run the other way. Some of the results follow.

Target: Cytochrome P450 2C19 (Homo sapiens) (UniProt P33261)
Experiment: Cytochrome panel assay with activity outcomes
Conditions: recombinant CYP, pro-luciferin dealkylation, luminescence, p450-cyp2c19; series mostly up to 57.1 µM; activity, negative = inhibition: at the top concentration
% is set by controls: 0 for no effect and ±100 for the full control effect.

Chain of Cytochrome P450 2C19 (Homo sapiens) (P33261 whole entry, looked up): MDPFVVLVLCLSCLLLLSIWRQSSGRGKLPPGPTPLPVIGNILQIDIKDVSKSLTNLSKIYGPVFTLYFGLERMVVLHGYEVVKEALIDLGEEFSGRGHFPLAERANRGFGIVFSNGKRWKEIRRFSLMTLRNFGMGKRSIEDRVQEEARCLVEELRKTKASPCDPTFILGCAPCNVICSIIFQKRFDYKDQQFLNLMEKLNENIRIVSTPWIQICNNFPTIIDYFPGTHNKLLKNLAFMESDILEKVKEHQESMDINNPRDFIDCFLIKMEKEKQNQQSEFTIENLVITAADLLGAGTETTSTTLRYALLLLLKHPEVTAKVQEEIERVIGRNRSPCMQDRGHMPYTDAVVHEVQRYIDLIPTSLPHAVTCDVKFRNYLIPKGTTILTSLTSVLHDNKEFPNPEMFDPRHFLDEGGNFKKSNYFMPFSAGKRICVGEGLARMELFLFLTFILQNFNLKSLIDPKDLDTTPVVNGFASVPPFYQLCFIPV

Compound | AC50 | activity, negative = inhibition
O=C(NCCOC12CC3CC(CC(C3)C1)C2)c1cccc(Br)c1 | 0.891 µM (active) | –
Cc1nc2ncnn2c(C)c1CCC(=O)NCCC1=CCCCC1 | – | -16.8% (inactive)
COc1ccc(-n2c(=O)c(-c3cccs3)nc3cnc(N4CCOCC4)nc32)cc1 | – | -30% (inactive)
O=C(c1ccncc1)N1CCC2(CCN(Cc3ccncc3)CC2)CC1 | – | -43.2% (inactive)
Cc1ccc(NC(=S)NC(=O)c2c(-c3ccccc3Cl)noc2C)cc1 | 2 µM (active) | –
O=C(CN1CCN(c2ccc(Cl)cc2)CC1)Nc1cccc(F)c1 | 5.01 µM (active) | –
O=C(O)c1ccccc1-c1ccc(/C=c2\sc3nc4cc(Br)cnc4n3c2=O)o1 | 35.5 µM (active) | –
COC(=O)[C@@]1(Cc2ccccc2)[C@H]2c3cc(C(=O)N4CCCC4)n(Cc4ccc(O)c(OC)c4)c3C[C@H]2CN1C(=O)c1ccccc1 | 0.501 µM (active) | –
CC(/C=C/c1ccccc1)=N/NC(=O)CNC(=O)c1ccc2c(c1)OCO2 | – | -24.7% (inactive)
CCn1nc(C(=O)Nc2ccccc2C)c(Cl)c1Cl | – | -24.3% (inactive)
CCOC(=O)C(NC(C)=O)C(=O)O (stereo not given) | – | -5.2% (inactive)
COc1ccc(C(=O)N2CCC[C@@]3(CCN(C(=O)Nc4ccccc4)C3)C2)cc1 | – | -24.3% (inactive)
CC/C=C\CC[C@H](O)C1=CCCCC1=O | – | 13.3% [at 11.4 µM] (inactive)
O=Nc1c(O)n(Cc2cccc(Cl)c2)c2ccccc12 | 3.55 µM (active) | –
CCc1ccc2c(c1)cc(CN(C(=S)Nc1cccc(C)c1)C1CC1)c1nnnn12 | 2.24 µM (active) | –
Cn1c(=O)n(C)c2cc(/C=N/NC(=O)c3ccc(Cl)cc3Cl)ccc21 | 3.98 µM (active) | –
COc1ccc2[nH]cc(CCNc3cc(-c4ccccc4C)ncn3)c2c1 | 7.94 µM (active) | –
COc1ccc2[nH]cc(CCNc3ncnc4ccc(-c5ccccc5CN(C)C)cc34)c2c1 | – | -27% (inactive)
CO[C@@H]1COC(=O)[C@H]2CCCN2C(=O)[C@@H](C)COC(=O)[C@H](COCc2ccccc2)NC(=O)C/C=C\[C@H]1C | – | 12.9% [at 11.4 µM] (inactive)
Cc1cc2ccccn2c1C(=O)c1ccc(Cl)cc1 | 1.26 µM (active) | –
O=C(N/N=C/c1c[nH]c2ccccc12)c1ccn(Cc2ccc(Cl)cc2Cl)n1 | 2 µM (active) | –
COC(=O)C/C=C\[C@@H](C)[C@@H](/C=N\O[C@@H](C)c1cc(-c2c(C)cc(C)cc2C)no1)NS(=O)(=O)c1ccc(C)cc1 | 3.16 µM (active) | –

Compound | AC50 | activity, negative = inhibition
COc1cccc(-c2cncnc2-n2ccnc2)c1 | 0.631 µM (active) | –
[O-][n+]1c(CN2CCCCC2)nc2cccc3c2c1-c1ccccc1-3 | – | 9.09% [at 11.4 µM] (inactive)
Cc1ccc(OCC(O)Cn2c3ccccc3c3ccccc32)cc1 (stereo not given) | 1.26 µM (active) | –
CCCC(C(=O)Nc1nccs1)c1ccccc1 (stereo not given) | 3.16 µM (active) | –
COc1ccc2[nH]cc(CCNc3ccnc(-c4ccccc4C)n3)c2c1 | 2.51 µM (active) | –
c1ccc(-c2cccc(N3CC4(CCNCC4)C3)c2)cc1 | – | -26.2% (inactive)
COc1ccc(O[C@H]2C=C[C@@H](c3ccccc3)O[C@H]2COC(=O)CC/C(C)=N\O[C@@H](C)CN2CCCCc3nc(C)c(C)cc32)cc1 | 5.01 µM (active) | –
O=C(NCCCc1ccccc1)c1cccs1 | 2.51 µM (active) | –
O=S(=O)(O)[C@@H](CO)c1ccccc1 (tested in a mixture with another compound) | – | -9.78% [at 11.4 µM] (inactive)
CNc1ncnc2c1ncn2[C@H]1C[C@H](OP(=O)(O)O)[C@H](COP(=O)(O)O)O1 | 1 µM (active) | –
COc1ccc(OC)c2[nH]c(=O)c(CCNC(=O)c3ccc(S(=O)(=O)N(C)C)cc3)cc12 | – | -21.1% (inactive)
C[N+]1(NCC[N@@+]2(C)CCc3ccccc3C2)CCCCC1 | – | 13.4% [at 11.4 µM] (inactive)
CSc1ncnc2c1ncn2[C@@H]1O[C@@H](CO)[C@H](O)O[C@@H]1O | – | 41% [at 11.4 µM] (inactive)
O=C(Nc1ccccc1)N1CCC2(CCNCC2)CC1 | – | -11.1% (inactive)
Cc1cc(C)cc(N(CC(=O)NCCSc2ccccn2)S(=O)(=O)c2ccccc2)c1 | 2.24 µM (active) | –
O=C(Nc1cccc(-c2cnc3ccccc3n2)c1)c1ccc(Cl)cc1 | – | 12.6% (inactive)
Cc1cccc(Sc2c([N+](=O)[O-])ncn2C)n1 | – | -22.4% (inactive)
COC(=O)c1cc(C(=O)c2cccc(Cl)c2Cl)cn1C | 1.26 µM (active) | –
O=S(=O)(O)c1ccc(-c2nnc(-c3ccccn3)nc2-c2ccc(S(=O)(=O)O)o2)o1 | – | -6.8% [at 11.4 µM] (inactive)
COc1ccc(NC(=O)C2CCN(C(=O)c3cccs3)CC2)c(OC)c1 | – | -6.18% (inactive)
CC(C)=CCC/C(C)=C/CO/N=C1/C[C@@H](O)[C@@H](O)[C@@H]2[C@@H]3C(=O)N(C(C)(C)C)C(=O)[C@H]3CC[C@@H]12 | – | -29.1% [at 11.4 µM] (inactive)
Cc1ccccc1-c1cncnc1Nc1ccccc1 | 3.16 µM (active) | –

Compound | AC50 | activity, negative = inhibition
Cc1ccc(NC(=O)NCCCc2ccccc2)cc1 | 2.51 µM (active) | –
O=C(C1CCN(S(=O)(=O)c2cccc3nsnc23)CC1)N1CCN(c2ccccc2F)CC1 | 22.4 µM (active) | –
FC(F)(F)c1cc(CN2CCC3(CCNCC3)CC2)cc(C(F)(F)F)c1 | – | 0.261% (inactive)
C/C(CCN1CCCc2nc(C)c(C)cc21)=N\OC[C@@H](C)[C@H](OCc1ccccc1)C(C)C | – | -29.2% [at 11.4 µM] (inactive)
COc1cccc(-c2cc(NCc3ccccc3OC)ncn2)c1 | 7.94 µM (active) | –
O=C(Nc1cccc2ncccc12)c1cccc(F)c1 | – | -10.5% (inactive)
Cc1cnc(CNc2ncnc3ccc(-c4ccccc4C)cc23)cn1 | 15.8 µM (active) | –
COCC(=O)Nc1c(I)c(C(=O)NC[C@@H](O)CO)c(I)c(C(=O)N(C)C[C@@H](O)CO)c1I | – | -21.5% [at 25.6 µM] (inactive)
O=C1CCCc2ccccc2N1Cc1cccc(Cl)c1 | 0.501 µM (active) | –
CC(=O)N1CCC2(CCCN(Cc3ccccc3)C2)CC1 | – | -2.53% (inactive)
COc1ccc(NC(=O)COC(=O)c2c(-c3ccccc3)noc2C)cc1 | 8.91 µM (active) | –
Cc1ccc(S(=O)(=O)NNc2ccccc2)cc1 | 2.82 µM (active) | –
Cn1c(N)c(N=Nc2ccc(S(N)(=O)=O)cc2)c(=O)n(C)c1=O | – | 76% [at 11.4 µM] (inactive)
CN(C)S(=O)(=O)Oc1ccccc1C(=O)Nc1cccc(C(F)(F)F)c1 | 2 µM (active) | –
O[C@H](COc1ccccc1)CN1CCCCC1 | – | 3.88% [at 11.4 µM] (inactive)
CSc1nc(NC2CCCC2)c([N+](=O)[O-])c(NC2CCCC2)n1 | 5.01 µM (active) | –
CS(=O)(=O)N1CCC2(CC1)CN(c1cccc(-c3ccccc3)c1)C2 | – | -17.6% (inactive)
COCCn1nc2cc(C(=O)NCC34CC5CC(CC(C5)C3)C4)ccc2c1OC | – | -28.7% (inactive)
Cc1ccc(/C(O)=C2/C(=O)C(=O)N(CCCn3ccnc3)C2c2ccccn2)cc1 (stereo not given) | 2.82 µM (active) | –
Cc1cnc(CNc2cc(-c3ccoc3)ncn2)cn1 | – | -24.6% (inactive)
COc1ccccc1CNc1ccnc(-c2cccc(C#N)c2)n1 | 3.98 µM (active) | –
